# Screening results deposited in PubChem by several laboratories.
# In the library only some 1.5% were active in any assay of this set; here they are far more common.
# E coli Lon inh = E. coli protease La inhibition; purified E. coli Lon protease, fluorescence polarization; 0.42% of 360,000 active; inhibition, % at 7.94 µM; P0A9M0; in the data active = inhibition above about 13%, passing the limit was not always enough
# MCL1 BIM primary = disrupts human MCL1 binding to BIM-BH3 peptide; GST-MCL1 / FITC-Bim-BH3 fluorescence polarization; AID 2057; inhibition, % at 10.9 µM; 0.68% of 320,000 active; Q07820;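 active = inhibition above the mean inhibition of all tested compounds plus 3 SD, set per campaign, cut at about 40% in these data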;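 also: higher means more loss of mP so more displacement of Bim peptide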
# Target sequence (Q07820 whole entry, looked up): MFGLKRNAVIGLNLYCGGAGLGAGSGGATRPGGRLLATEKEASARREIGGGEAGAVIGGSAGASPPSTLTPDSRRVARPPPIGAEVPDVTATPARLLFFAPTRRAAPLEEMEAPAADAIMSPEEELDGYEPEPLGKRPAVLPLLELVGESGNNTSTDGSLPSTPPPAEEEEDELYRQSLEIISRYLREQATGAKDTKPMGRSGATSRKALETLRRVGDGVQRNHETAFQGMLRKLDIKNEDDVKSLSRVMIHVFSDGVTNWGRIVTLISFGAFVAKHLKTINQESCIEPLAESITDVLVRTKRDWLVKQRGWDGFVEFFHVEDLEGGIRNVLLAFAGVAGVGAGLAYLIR
# GLD-1 RNA inh = GLD-1-TGE RNA interaction inhibition (C. elegans); inhibition, % at 5.96 µM; purified GLD-1 + fluorescein TGE RNA, fluorescence polarization; 0.44% of 320,000 active; AID 2280; Q17339;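 active = percent inhibition above a per-plate cutoff, the plate mean of test compounds plus 3 SD, cut at about 30% in these data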
# EBV gp42 inh = blocks Epstein-Barr virus glycoprotein 42 binding; AID 1085; inhibition, % (tested at 21.74 µM); 0.42% of 220,000 active; Fluorescence polarization binding assay, mP read-out; Q1HVG2; in the data active = inhibition above about 50%
# Target sequence (Q1HVG2 whole entry, looked up): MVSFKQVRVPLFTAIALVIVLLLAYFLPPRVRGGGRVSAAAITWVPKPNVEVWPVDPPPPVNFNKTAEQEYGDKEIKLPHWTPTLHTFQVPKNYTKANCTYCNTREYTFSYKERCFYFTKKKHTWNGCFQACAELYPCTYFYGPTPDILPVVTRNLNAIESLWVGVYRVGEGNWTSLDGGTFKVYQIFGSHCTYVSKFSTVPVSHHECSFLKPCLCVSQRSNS
# MEX-5 binding = C. elegans MEX-5 TCR-2 RNA binding activity | 0.38% of 300,000 active | MEX-5/FITC-TCR2 RNA binding, fluorescence polarization; hits give low values | Q9XUB2 | activity score (negative = inhibition of binding), % at 10 µM;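 active = inhibition past about -25% in most replicates, and total fluorescence under double the plate's negative control median, limit read from the data; inconclusive = replicates evenly split on the limit, or fluorescence at least double controls; inactive = too little inhibition in most replicates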
# BCLXL inh = inhibitors of human Bcl-xL. Q07817. GST-Bcl-xL / FITC-Bim BH3 peptide fluorescence polarization. inhibition, % at 10.9 µM. 0.7% of 320,000 active. AID 2129;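 active = inhibition above the mean of all tested compounds plus 3 SD, cutoff set per campaign, cut at about 30% in these data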;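 also: inhibitors lower millipolarization by displacing the labeled peptide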
# Bcl-xL conf = counter-screen for MCL1 inhibitors: confirmation of human Bcl-xL inhibitors. shares compounds with MCL1 BIM primary. GST-Bcl-xL / FITC-Bim BH3 peptide FP binding. inhibition, % at 10.9 µM. 54% of 1,700 active. AID 2166;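 active = inhibition above a cutoff equal to the mean inhibition of all tested compounds plus 3 SD, cut at about 30% in these data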
# MCL1 BIM confirm = confirmation of human MCL1 and BIM-BH3 interaction inhibitors. GST-MCL1 / FITC-Bim-BH3 fluorescence polarization. AID 2168. shares compounds with MCL1 BIM primary. 61% of 1,700 active. inhibition, % at 10.9 µM;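 active = inhibition above the average of all tested compounds plus 3 SD, cut at about 40% in these data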
# GLD-1 TGE cf = confirmation of C. elegans GLD-1 TGE RNA binding inhibitors. GLD-1/FL-TGE RNA fluorescence polarization, biochemical. shares compounds with GLD-1 RNA inh. 10% of 550 active. AID 2459. inhibition, % at 5.96 µM;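 active = average inhibition across triplicates above the hit cutoff set in the primary screen, cut at about 32% in these data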
# E coli Lon conf = confirmation of E. coli Lon protease inhibitors | AID 602230 | 31% of 1,400 active | purified E. coli Lon, fluorescence polarization | inhibition, % at 7.94 µM | shares compounds with E coli Lon inh; in the data active = inhibition above about 16%
# Hits are given with their value; n = inactive; u = inconclusive; x = not tested or not shown; + = active, no number.
SMILES,E coli Lon inh,MCL1 BIM primary,GLD-1 RNA inh,EBV gp42 inh,MEX-5 binding,BCLXL inh,Bcl-xL conf,MCL1 BIM confirm,E coli Lon conf,others
C=CCNC(=O)/C(C#N)=C/c1ccccc1[N+](=O)[O-],23.4,51.3,30.8,n,n,45.2,n,n,18.9,GLD-1 TGE cf=45.2
Nc1ccc2nc3c(=O)n(CCc4ccccc4)c(=O)[nH]c3nc2c1,190.6,+,191.1,173.5,-52.0,180.5,182.4,+,132.3,
CCOc1ccc(CN(CC)C(=O)Cc2c[nH]c3ccccc23)cc1OC,n,n,n,x,n,n,x,x,x,
O=[N+]([O-])c1cccc(-c2nc3ccccc3s/c2=N/O)c1,n,n,n,n,n,n,x,x,x,
O=C(Oc1ccc2c(c1)O/C(=C\c1ccncc1)C2=O)c1cccs1,54,82,84,n,n,78,34,46,24,
COc1ccc(/C=C/C(=O)NCCCNC(=O)/C=C/c2ccc(OC)c(OC)c2)cc1OC,n,n,n,x,n,n,x,x,x,
COc1ccc2ccccc2c1C(O)c1nccn1C (centres undefined),54.9,+,145.0,60.3,n,173.1,164.1,196.9,168.2,
Cc1ccc(S(=O)(=O)NC(=O)C2(C)CCN2C(=O)c2ccccc2)nc1 (centres undefined),n,x,x,x,x,x,x,x,x,
Nc1c(C(=O)N/N=C/c2cccnc2)oc2nc(-c3ccco3)cc(-c3ccco3)c12,56,61,n,n,n,68,n,n,n,
O=C(C1=C(O)C(=O)N(c2nccs2)C1c1ccccc1)c1cc2ccccc2o1 (centres undefined),+,+,174,157,n,185,177,+,197,
N#CC1(C#N)COC23CCCCC2C1(C#N)C(=N)O3 (centres undefined),23,78,45,n,n,68,n,n,n,GLD-1 TGE cf=n
CCC1CCCCN1C(=O)Cn1nc([N+](=O)[O-])c(Cl)c1C (centres undefined),n,n,n,n,n,n,x,x,x,
CCNc1cccc2c1C(=O)N(C)C2=O,150.8,+,180.1,160.4,n,176.6,167.3,+,164.6,
CC1(OC(=O)c2ccco2)C(=O)C=C2C=C(C3CC3)OC=C2C1=O (centres undefined),25.4,79.4,63.1,x,-34.4,75.0,39.7,58.7,n,
CC(=O)Nc1ccc2nc3c(=O)n(C)c(=O)n(C)c3nc2c1,68,190,65,102,n,132,146,190,64,
CCN(CC)C(=O)CSc1nnc2nnc3cc(Cl)ccc3n12,54,88,123,67,-32,93,65,79,42,
Cc1cc2oc(=O)cc(CN3CCCCCCC3)c2cc1Cl,n,x,x,x,x,x,x,x,x,
Cc1cccc(CSc2nc(N)c(C#N)c(-c3cccs3)c2C#N)c1,n,n,n,n,n,n,x,x,x,
CC1(C)c2[nH]c3ccccc3c2C[C@@H]2C(=O)N(c3ccc(F)cc3F)C(=O)N21,n,n,n,x,u,n,x,x,x,
Oc1ccc(Br)cc1/C=N/n1c(-c2ccccc2)n[nH]c1=S,n,n,n,x,n,n,x,x,x,
CCOC(=O)c1ccc2ncc(C(=O)OCC)c(NCCN3CCOCC3)c2c1,n,n,n,x,n,n,x,x,x,
O=c1[nH]c(-[n+]2ccccc2)c(/C=N/NC([S-])=Nc2ccccc2)s1,94,183,143,n,-82,164,110,127,n,
Nc1ncc(-c2ccccc2)c(-c2ccc(O)cc2O)n1,22,51,43,x,n,50,n,n,n,GLD-1 TGE cf=n
CC1OC2(C)OC(=N)C1(C#N)C(C#N)(C#N)C2c1ccccc1 (centres undefined),15.4,86.7,66.0,n,n,55.3,n,n,n,
CCc1ccc[n+](-c2[nH]c(=O)sc2/C=N/NC([S-])=Nc2ccccc2)c1,105,144,108,66,-55,122,154,185,129,
SMILES,E coli Lon inh,MCL1 BIM primary,GLD-1 RNA inh,EBV gp42 inh,MEX-5 binding,BCLXL inh,Bcl-xL conf,MCL1 BIM confirm,E coli Lon conf,others
CC(C)n1cc(/C=C/c2cc[n+](C)cc2)c2ccccc21,n,x,x,x,u,x,x,x,x,
Cc1cccn2c(=O)c(C=C(C#N)C#N)c(N3CCN(C)CC3)nc12,17,53,n,x,n,58,n,n,n,
O=S(=O)(c1ccccc1)c1nc(NCc2cccnc2)sc1Cl,n,n,n,n,n,n,x,x,x,
Cn1c(=O)cc2c3c(c(N4CCCCC4)ccc31)C(=O)c1ccccc1-2,+,151.6,81.6,74.2,-39.6,147.4,111.7,143.3,73.0,GLD-1 TGE cf=45.6
CCOC(=O)C1CCN(C(=O)C2CCN(c3ncnc4c3nc3n4CCCCC3)CC2)CC1,n,n,n,x,n,n,x,x,x,
Cc1ccccc1-n1c(SCc2c(C)noc2C)nnc1-c1cccnc1,63.1,143.8,88.9,89.1,n,133.2,116.2,135.8,45.0,
Cc1ccc(/C=C/C(=O)Nc2cccc3cccnc23)o1,70,84,68,n,n,78,32,40,30,
COc1ccc(C2=NS(=O)(=O)N(C)C(C(=O)N3CCOCC3)=C2)cc1OC,n,n,n,x,n,n,x,x,x,
O=C(NNC(=O)c1csc(-c2ccccc2)n1)c1ccccc1,n,x,x,x,x,x,x,x,x,
C[C@@H]1O[C@@H](Oc2c(-c3ccc(O)c(O)c3)oc3cc(O)cc(O)c3c2=O)[C@H](O)[C@H](O)[C@H]1O,n,x,n,x,x,x,x,x,x,
CC(C)(C)c1cc[n+](-c2nc([O-])sc2C=O)cc1,n,n,n,n,n,n,x,x,x,
CC(C)(C)c1cc[n+](-c2[nH]c(=O)sc2/C=N/NC(=O)c2ccccc2[O-])cc1,43,126,70,x,n,97,84,129,36,
CCOC(=O)c1[nH]cnc1N=Nc1c(O)ccc2ccccc12,44,93,60,56,n,103,75,84,76,GLD-1 TGE cf=32
CC(C)(C)c1ccc(C(=O)Nc2cccc3ncccc23)cc1,44,90,64,x,-74,81,116,143,44,
Cc1cc(OCC(O)CNC(C)(C)C)ccc1Cl (centres undefined),n,n,n,n,n,n,x,x,x,
CC(=O)c1c(Cl)nc2cccc3c2c1-c1ccccc1C3=O,24,59,n,x,n,54,40,n,28,
